# Shown are actives, neighbours in structure and some others; about 3.5% of the full set was active somewhere.
# MITF inh: MITF inhibitors, primary screen, biochemical, AlphaScreen, human | hit rate 0.91% among 650,000 | inhibition, % at 2.6 µM | AlphaScreen MITF homodimerization, bead proximity signal | Microphthalmia-associated transcription factor (Homo sapiens), O75030 | AID 1259374, 2018; in the data active = inhibition above about 50%;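 also: 0% = vehicle wells with protein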
# FBW7 activator: FBW7 E3 ligase activators, primary screen, biochemical, AlphaScreen, human. AlphaScreen FBW7–phospho-cyclin E peptide binding, activator screen. normalized activity (activation), % at 26.1 µM. hit rate 0.13% among 650,000; in the data active = normalized activity above about 1.9%;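 also: purified mutant Fbw7 with reduced substrate affinity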
# Target sequence (Q969H0 whole entry, looked up): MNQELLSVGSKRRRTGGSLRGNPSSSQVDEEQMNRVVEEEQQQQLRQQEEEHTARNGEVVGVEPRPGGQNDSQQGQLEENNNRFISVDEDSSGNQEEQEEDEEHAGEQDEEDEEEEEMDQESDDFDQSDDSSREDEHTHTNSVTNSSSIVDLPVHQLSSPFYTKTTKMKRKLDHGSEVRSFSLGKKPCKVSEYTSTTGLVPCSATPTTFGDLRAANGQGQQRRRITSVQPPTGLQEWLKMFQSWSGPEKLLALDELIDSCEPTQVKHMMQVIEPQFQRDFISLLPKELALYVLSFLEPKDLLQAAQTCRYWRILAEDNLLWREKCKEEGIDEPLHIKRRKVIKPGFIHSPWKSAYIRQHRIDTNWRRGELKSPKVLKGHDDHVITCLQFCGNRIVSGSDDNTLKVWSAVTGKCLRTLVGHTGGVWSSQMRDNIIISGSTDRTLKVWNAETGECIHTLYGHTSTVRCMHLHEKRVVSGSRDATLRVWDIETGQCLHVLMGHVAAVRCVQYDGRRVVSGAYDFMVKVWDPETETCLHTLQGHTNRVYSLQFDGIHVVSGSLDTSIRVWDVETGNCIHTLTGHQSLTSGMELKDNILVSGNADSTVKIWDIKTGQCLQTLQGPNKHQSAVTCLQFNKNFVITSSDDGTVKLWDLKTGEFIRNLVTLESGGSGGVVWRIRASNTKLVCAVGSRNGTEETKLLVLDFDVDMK
# TEAD-YAP block: TEAD-YAP interaction inhibition, primary screen, TEAD-YAP interaction inhibitor project, luminescence, HEK-TIYL cells | TEAD-Gal4/YAP UAS-luciferase luminescence | inhibition, % at 9.12 µM | hit rate 1.4% among 640,000; in the data active = inhibition above about 32%;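 also: 0% = median of test compound wells and 100% = reference inhibitor wells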
# GPR151 ag: activators of human GPR151, primary screen, cell-based, PathHunter beta-arrestin, luminescence | hit rate 1% among 650,000 | G-protein coupled receptor 151 (Homo sapiens), Q8TDV0 | activation, % at 11.2 µM | PathHunter beta-arrestin GPR151 cells; in the data active = activation above about 4.9%;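 also: 0% = median of compound wells and 100% = cells with positive control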
# GPR151 confirm: GPR151 activators, triplicate retest, confirmation, cell-based, PathHunter beta-arrestin, luminescence. GPR151 PathHunter beta-arrestin cells, 90 min; % of EA-reagent control over plate median. shares compounds with GPR151 ag. AID 1508609, 2020. activation, % at 11.2 µM. 6,700 tested, under 10 active;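 active = mean percent activation across replicates above the confirmation screen cutoff of 4.91%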
# GPR119 counter: GPR119 activators in beta-arrestin cells, counter-screen for GPR151 activator project, cell-based, PathHunter beta-arrestin, luminescence, triplicate. 90 min; 0 = compound-well median, 100 = enzyme-acceptor control. shares compounds with GPR151 ag. activation, % at 11.2 µM. hit rate 0.3% among 6,700;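 active = mean percent activation in the counterscreen above 29.09%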;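 also: counterscreen on off-target GPR119 to flag nonselective hits from the GPR151 activator screen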
# * marks the source's active call; other numbers are inactive results; / = no result given.
SMILES,MITF inh,FBW7 activator,TEAD-YAP block,GPR151 ag,GPR151 confirm,GPR119 counter
N#Cc1ccc(CNc2cnccn2)cc1,-9.3,-0.2,4.0,-1.9,/,/
CC(=O)c1cc(CNC(=O)CCl)cs1,13.2,0.2,10.2,1.3,/,/
N#C/C(=C\c1ccc(Cl)c([N+](=O)[O-])c1)c1nn(CCO)c(N)c1C#N,8.4,0.2,1.0,-0.5,/,/
CCOC1OC(=O)C(Cl)=C1Nc1cccc(C)c1 (stereo not drawn),-0.8,-0.1,5.8,5.0*,-0.3,2.9
COc1ccc(/C=C(/NC(=O)c2ccco2)C(=O)N2CCOCC2)cc1OC,19.6,0.5,6.5,3.5,/,/
CC(C)[C@H]1NC(=O)[C@H]2CN(C(=O)OCc3ccccc3)CCN2C1=O,-3.0,-0.2,-9.6,-1.8,/,/
O=C1OC(OC(=O)c2ccccc2)C(Nc2ccccc2)=C1Cl (stereo not drawn),-2.3,0.0,-1.0,-1.7,/,/
COC(=O)C(NC(=O)c1ccccc1)c1ccccc1 (stereo not drawn),4.0,0.0,6.0,-1.0,/,/
CC(=O)c1c(C)[nH]c(C(=O)OCC(=O)Nc2ccc(Br)cc2F)c1C,-7.6,-0.2,6.9,5.0*,-0.2,2.6
CCOC(=O)CCCCC(=O)c1[nH]c(=O)[nH]c1CSC(=N)N,44.9,0.1,-7.7,-0.3,/,/
CCC(=O)C1=C(c2ccc(C(C)(C)C)cc2)N(C(=O)CC)n2cnnc2S1,7.0,-0.1,66.8*,6.4*,0.9,-3.1
O=C1NC(NS(=O)(=O)c2ccccc2)(C(F)(F)F)C(=O)N1c1ccc(Cl)cc1 (stereo not drawn),-7.0,-0.1,4.2,5.9*,0.5,10.8
O=C(NCC1COc2ccccc2O1)c1ncoc1-c1ccc2ccccc2c1 (stereo not drawn),12.8,0.3,-5.1,-0.8,/,/
c1ccc(Cc2c[nH]c3ccccc23)cc1,6.2,-0.2,15.7,5.3*,-0.6,5.1
Cc1ccc(C)c(N2C(=O)CN(S(C)(=O)=O)CC2(C)C(=O)NC2CCCCCC2)c1 (stereo not drawn),11.7,0.1,2.6,-0.4,/,/
O=C1c2ccccc2C(=O)N1OS(=O)(=O)c1ccc(Cl)cc1,13.8,0.6,2.1,16.6*,0.4,3.5
COc1ccc(CC(=O)NNC(=O)c2ccc(Cl)cc2)cc1OC,16.0,0.0,4.5,5.3*,-0.4,11.2
O=C(CSc1nc(Nc2ccc3c(c2)OCO3)c2ccccc2n1)c1ccccc1,-4.5,-0.1,-4.2,5.3*,2.5,28.0
O=C1c2ccccc2C(=O)N1OS(=O)(=O)c1ccccc1,-1.6,0.2,-5.7,-0.2,/,/
O=C(CN1C(=O)CCSc2ccccc21)NCc1ccccc1Cl,-13.8,0.1,-5.9,0.7,/,/
CCN(CC)C(=O)C1CCCN(c2nccc(NCc3cccc(C(F)(F)F)c3)n2)C1 (stereo not drawn),6.7,0.0,17.4,1.5,/,/
COc1cc(NC(=O)C2CCCCC2)c2ncccc2c1,4.6,0.0,4.7,5.3*,-0.1,6.3
CC1=CC(C)C2COC(c3ccccc3O)C1C2 (stereo not drawn),-1.3,-0.2,2.5,5.3*,-0.2,-4.8
COc1ccc(C2C(C(=O)N3CCC(C(N)=O)CC3)c3ccccc3C(=O)N2Cc2ccc(F)cc2)cc1 (stereo not drawn),-2.5,-0.1,-8.1,1.2,/,/
CCCCC[C@H](O)/C=C/[C@H]1C=CC(=O)[C@@H]1CCCCCCC(=O)OCC,-0.2,/,/,4.9*,0.9,2.7
